# According to PubChem BioAssay (EPA / NIEHS):
# A structure can be active in one record and inactive in another. The source made the active and inactive calls. The calls were made as follows: active = hit-call score of the fitted dose curve at least 0.9, where 1 is the maximum; inactive = score below 0.9.
# Test: ATG_DR4_LXR_CIS: Attagene CIS-FACTORIAL HepG2 Assay for human Liver X Receptor (LXR), DR4 submotif (AID 2282929)
# Settings: HepG2 Attagene DR4 cis-reporter, mRNA transcription; actives raise or lower the signal
# Description: ATG_CIS is a cell-based, multiplexed-readout assay that uses HepG2, a human liver cell line, with measurements taken at 24 hours after chemical dosing in a 24-well plate.ATG_DR4_LXR_CIS is one of 52 assay component(s) measured or calculated from the ATG_CIS assay. It is designed to make measurements of mRNA induction, a form of inducible reporter, as detected with fluorescence intensity signals by Reverse transcription polymerase chain reaction (RT-PCR) and Capillary electrophoresis technology.Data from the assay component ATG_DR4_LXR_CIS was analyzed into 1 assay endpoint. This assay endpoint, ATG_DR4_LXR_CIS, was analyzed with bidirectional fitting relative to DMSO as the negative control and baseline of activity. Using a type of inducible reporter, measures of mRNA for gain or loss-of-signal activity can be used to understand the reporter gene at the transcription factor-level as they relate to the gene NR1H2 and NR1H3. Furthermore, this assay endpoint can be referred to as a primary readout, because this assay has produced multiple assay endpoints where this one serves a reporter gene function. To generalize the intended target to other relatable targets, this assay endpoint is annotated to the nuclear receptor intended target family, where the subfamily is non-steroidal.
# Human liver HepG2 cells are transiently transfected with multiple reporter transcription units (MRTUs) in 6-well plates using FuGene 6 reagent (Roche; 3 ml FuGene/1 mg DNA). The MRTU constructs are regulated by a cis-regulating element (promoter). […] A major difference between the CIS and TRANS system is that in CIS activities of endogenous TFs are measured, whereas the TRANS assay evaluates changes in activities of exogenous, chimeric NR-Gal4 proteins. […] At the end of 24 hour incubation, total RNA was isolated using TriZol reagent (Invitrogen). The isolated RNA is then reverse-transcribed using oligo(dT) primer and Mo-MLV reverse transcriptase (Invitrogen) with DNAse I (Ambion) treatment for 30 min. The one-tenth of the produced cDNA was amplified by PCR using Taq DNA polymerase (Invitrogen) and two reporter sequence-specific primers. The PCR products were fluorescently labeled by primer extension with 6-arboxyfluorescein (6-FAM) 5'-labeled reporter sequence-specific primer (2 min at 95 C, 20 s at 68 C and 10 min at 72 C) and these products were digested with 5U of HpaI (New England Biolabs) for 2h at 37 C. The fragments were purified using Qiaquick PCR columns (Qiagen), analyzed on an ABI 3130xL genetic analyzer (Applied Biosystems) with peak positions identified by using a set of X-rhodamine (ROX)-labeled MapMarker1000 molecular weight standards (BioVentures). The raw capillary electrophoresis data was processed using Attagraph software (Attagene).
Structure (SMILES),AC50,outcome
CCOP(=S)(OCC)OP(=S)(OCC)OCC,29.5 µM (active),
CCOP(=S)(OCC)SCSc1cc(Cl)ccc1Cl,,inactive
CNC(=O)CSP(=O)(OC)OC,,inactive
N#Cc1cccnc1,,inactive
CCCSP(=S)(OCC)Oc1ccc(Cl)cc1Cl (stereo not given),,inactive
C=CC(Cl)CCl (stereo not given),,inactive
CCC[CH2][Sn]([CH2]CCC)([CH2]CCC)[CH2]CCC,3.31 µM (active),
C[C@H]1C(=O)O[C@@H]2CCN3CC=C(COC(=O)[C@](C)(O)[C@]1(C)O)[C@H]23,,inactive
CCCSP(=S)(OCC)Oc1ccc(SC)cc1 (stereo not given),,inactive
COC(=O)c1cc(Oc2ccc(Cl)cc2Cl)ccc1[N+](=O)[O-],,inactive
Nc1ccc(N)cc1,44.6 µM (active),inactive
C=CCN=C=S,,inactive
C=C(C)C(=O)OCC(CC)CCCC (stereo not given),,inactive
O=CCCl,68.5 µM (active),
OC(c1ccc(Cl)cc1)(c1ccc(Cl)cc1)c1cccnc1,11.1 µM (active),
CC(c1ccc(O)cc1)c1ccc(O)cc1,,inactive
O=[N+]([O-])c1ccccc1O,,inactive
c1ccc2sc(SNC3CCCCC3)nc2c1,,inactive
C[C@]12CC[C@@H](O)C[C@@H]1CC[C@@H]1[C@@H]2CC[C@]2(C)C(=O)CC[C@@H]12,,inactive
COc1ccccc1N,,inactive

Structure (SMILES),AC50,outcome
CC1CC(=O)O1 (stereo not given),,inactive
CCOC(=O)CC(=O)CCl,61.6 µM (active),
C=CCCl,,inactive
Cc1cccc(OP(=O)(Oc2cccc(C)c2)Oc2cccc(C)c2)c1,,inactive
Clc1ccc(C(Cl)(Cl)Cl)cn1,,inactive
O=C=Nc1ccc(Cl)cc1,,inactive
BrCC(Br)c1ccccc1 (stereo not given),,inactive
C1CCC(C2CCCCC2)CC1,,inactive
OC(Cc1ccccc1Cl)(Cn1cncn1)C1(Cl)CC1 (stereo not given),,inactive
OCCCCO,,inactive
NC(=O)c1ccc(N)nc1,,inactive
FC(F)OCC(F)(F)C(F)(F)F,,inactive
CC(C)(C)c1cc([N+](=O)[O-])cc(C(C)(C)C)c1O,,inactive
CC(C=O)Cc1ccc2c(c1)OCO2 (stereo not given),,inactive
Cc1cccc(N=Nc2ccc(N(C)C)cc2)c1,,inactive
Nc1cccnc1,,inactive
Nc1nc(=S)[nH][nH]1,,inactive
N#CCCC(Br)(C#N)CBr (stereo not given),,inactive
CC(C)[C@@H](Nc1ccc(C(F)(F)F)cc1Cl)C(=O)OC(C#N)c1cccc(Oc2ccccc2)c1 (stereo not given in full),,inactive
